Pol iota inh: blocks human DNA polymerase iota activity. Q9UNA4. Pol iota fluorescent replication assay, 10 min. Potency, µM (doses to about 115 µM), inactives show at the highest dose activity, negative = inhibition, hits mostly inhibitors. hit rate 1% among 390,000. AID 588590
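Pol iota at 10 nM preincubated 15 min with compounds at room temperature; reaction started with fluorescent substrate, 50 nM final. Fluorescence read kinetically at 0 and 10 min; buffer-only wells as negative control.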
TDP1 inh: inhibitors of human tyrosyl-DNA phosphodiesterase TDP1; Q9NUW8; recombinant TDP1, AlphaScreen DNA substrate cleavage; Potency, µM (titrated, usually from 130 µM), for the others: at the top dose activity change, negative = inhibition, hits mostly inhibitors; hit rate 0.28% among 350,000; AID 485290; note: % is set by controls: 0 for no effect and ±100 for the full control effect; nearly all actives have a fitted effect of over 40% in size
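Recombinant E. coli-expressed Tdp1 (1 nM) preincubated with compound 15 min at RT, then 5'-biotin/3'-phosphotyrosine-FITC DNA substrate (15 nM) added for 5 min. AlphaScreen beads (10 ug/ml) added, 10 min RT; tyrosine-FITC cleavage read as signal loss.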
POLK inh: inhibitors of human DNA polymerase kappa | purified Pol kappa, fluorescent DNA synthesis assay, 10 min | Q9UBT6 | hit rate 0.53% among 400,000 | Potency, µM (titrated, usually from 107 µM), for inactives: at the highest dose activity, negative = inhibition, actives largely listed as inhibitors; note: % is set by controls: 0 for no effect and ±100 for the full control effect
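10 nM Pol kappa was preincubated with compounds for 15 min at room temperature. Reaction started with 50 nM (final) substrate. Fluorescence read kinetically at 0 and 10 min.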
POLH inh: DNA polymerase eta (human) inhibition; Q9Y253; recombinant Pol eta, fluorescent DNA replication assay; hit rate 1.2% among 390,000; AID 588591; Potency, µM (series often up to 114 µM), for inactives: top-dose activity change, negative = inhibition, most hits filed as inhibitors; note: % is set by controls: 0 for no effect and ±100 for the full control effect
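Pol eta (10 nM) was preincubated with compounds for 15 min at room temperature, after which fluorescent replication substrate (50 nM final) was added to start the reaction. Fluorescence was read kinetically at 0 and 10 min.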
POLB inh: inhibitors of human DNA polymerase beta; Pol beta primer extension/strand displacement, fluorescence kinetic; AID 485314; hit rate 1.3% among 340,000; Potency, µM (titrated, usually from 114 µM), without a hit: top-dose activity change, negative = inhibition, usual class: inhibitors; note: % is set by controls: 0 for no effect and ±100 for the full control effect
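10 nM enzyme + cpd, 15 min RT; start with substrate 50 nM final; read 0 min and after 10 min RT. Corrected, normalized data; 4-parameter Hill curve fit.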
FEN1 inh: inhibitors of human flap endonuclease 1; P39748; Recombinant FEN1 flap cleavage, fluorescence, 15 min; Potency, µM (series often up to 114 µM), without a hit: at the top dose activity change, negative = inhibition, actives largely listed as inhibitors; hit rate 0.35% among 390,000; AID 588795; note: % is set by controls: 0 for no effect and ±100 for the full control effect; nearly all actives have a fitted effect of over 65% in size
Target sequence (P39748 whole entry, looked up): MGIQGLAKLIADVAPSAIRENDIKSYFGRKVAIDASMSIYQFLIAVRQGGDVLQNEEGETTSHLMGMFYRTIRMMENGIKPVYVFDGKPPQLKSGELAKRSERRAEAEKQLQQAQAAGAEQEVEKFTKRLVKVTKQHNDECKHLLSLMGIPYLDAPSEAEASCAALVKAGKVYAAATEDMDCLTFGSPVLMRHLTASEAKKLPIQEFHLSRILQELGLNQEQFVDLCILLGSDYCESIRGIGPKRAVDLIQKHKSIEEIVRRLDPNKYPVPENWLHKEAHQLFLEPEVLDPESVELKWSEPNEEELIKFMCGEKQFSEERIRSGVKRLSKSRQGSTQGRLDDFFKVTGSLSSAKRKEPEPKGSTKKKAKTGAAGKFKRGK
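Steps: FEN1 (10 nM) dispensed; compound added by pin tool; 15 min at room temperature; substrate added to 50 nM final; reads at 0 min and 15 min; data normalized and fitted (four-parameter Hill).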
* hit, by the source's call; ? = inconclusive; . = no result shown; [ ] = another dose, or the depositor's remark. Shown are actives, neighbours in structure and some others; about 2.4% of the full set was active somewhere. Calls come from the whole dose curve; as a rule, active = well fitted curve in the direction sought with a large enough effect; inconclusive = small, poorly fitted or top-dose-only effect, or another doubt; inactive = no such curve, though single readings can be large; an effect the other way counts as inactive or inconclusive. Potency is the fitted concentration of half-maximal effect.

SMILES	Pol iota inh	TDP1 inh	POLK inh	POLH inh	POLB inh	FEN1 inh
CCC(C)c1cc([N+](=O)[O-])cc([N+](=O)[O-])c1OC(=O)OC(C)C (configuration not stated)	.	24.6%	2.1%[60.1 µM]	.	.	.
Cc1ccccc1CCNC(=O)c1ccc(NC(=O)N2CC(C)Sc3ccccc32)cc1 (configuration not stated)	-2.3%	-5.1%	-19.8%	-14.3%	0.0%	-14.0%
COc1cc2c(cc1/C=C1/NC(=O)N(CC(=O)Nc3ccccc3)C1=O)OCO2	-28.3%	2.4%	-16.3%	-3.3%	10.6%	-1.0%
N#CC(Cc1ccc(O)c(O)c1)C(=O)N1CCc2ccccc21 (configuration not stated)	?	17.9%[56.1 µM]	.	7.94µM*	?	.
CC(=O)Nc1ccc(N/C=C/C(=O)c2ccc(Cl)cc2)cc1	132.0%	31.6µM*	-12.5%	1.3%	7.6%	1.3%
C#C[C@]1(OC(C)=O)CC[C@H]2[C@@H]3CCC4=C/C(=N/O)CC[C@@H]4[C@H]3CC[C@@]21CC	.	.	-3.5%[19.4 µM]	.	.	.
O=C(CCCN1C(=O)S/C(=C\C=C\c2ccccc2)C1=O)Nc1ccc(C(=O)O)cc1	?	35.5µM*	0.5%	-21.6%	18.7%	-4.3%
O=C(O)CCN1C(=O)C2CCCCC2C1=O (configuration not stated)	2.7%	-1.8%	5.1%	-7.9%	31.2%	9.5%
Cc1ccc(N=Nc2c(=O)[nH]n3c(=O)cc(C)[nH]c23)cc1	?	1.0%	-23.7%	-1.4%	0.891µM*	-19.7%
NS(=O)(=O)c1ccc(CCNC(=O)COc2ccc3c4c(c(=O)oc3c2)CCC4)cc1	-7.4%	3.0%	-8.2%	-1.0%	-11.3%	3.7%
O=S(=O)(Nc1cc(O)cc2cccnc12)c1ccc(Br)s1	.	22.6%	.	.	.	.
CCCCCCNC(=O)N[C@@H](C(=O)NCCC[C@H]1CN2C(=NC[C@@H]2Cc2ccccc2)N1CCc1cccc(OC)c1)C(C)C	25.1µM*	4.7%	-6.8%	-2.1%	12.0%	4.1%
CCOC(=O)C1CCN(c2ncnc3c2cnn3-c2ccc(OC)cc2)CC1	10.8%	-11.6%	-22.8%	-7.0%	50.1µM*	-7.2%
COCCN(CCOC)C(=O)c1cc2c(=O)n3ccccc3nc2n1C	?	-2.6%	-22.3%	-13.7%	10µM*	-13.0%
O=[N+]([O-])c1cccc(S(=O)(=O)Nc2ccc(-c3ccc(N4CCCC4)nn3)cc2)c1	39.1%	-8.0%[0.505 µM]	-15.2%	-10.6%	.	-1.3%
COC(=O)[C@H](C)NC(=O)[C@@H](C)CO	.	0.5%[21 µM]	.	.	.	.
COCCn1c(=O)[nH]c2cc(C(=O)N3CCN(c4cccc(Cl)c4)CC3)ccc2c1=O	34.2%	11.8%[0.0935 µM]	4.8%	-18.7%	42.6%	-2.3%
Cc1cc(C)c2c(=O)n(CC(=O)Nc3ccc(Cl)cc3)sc2n1	-12.2%	.	-5.2%	-6.6%	-12.1%	?
CC(C)CN(C[C@@H](OP(=O)(O)O)[C@H](Cc1ccccc1)NC(=O)O[C@@H]1CCOC1)S(=O)(=O)c1ccc(N)cc1	.	.	-4.7%[19.4 µM]	.	.	.
O=C(NC1CCCCC1)c1ccc(CSc2nc3ccncc3n2Cc2ccccc2)cc1	18.1%	5.1%	-9.9%	-22.0%	26.2%	-10.9%
O=C1c2ccccc2C(=O)C1(c1ccccc1)N1CCN(c2cccc(Cl)c2)CC1	3.4%	5.0%	-2.3%	?	-15.9%	1.2%
CCc1ccccc1NC(=O)CSC1=C(C#N)C(c2ccc3c(c2)OCO3)C2=C(CCCC2=O)N1 (configuration not stated)	-10.4%	-2.4%	-10.8%	-0.6%	22.4µM*	0.6%
O=C(CS(=O)Cc1ccco1)NCC=CCOc1cc(CN2CCCCC2)ccn1 (configuration not stated)	.	.	2.2%[19.4 µM]	.	.	.
CC(=O)N1CCOc2cc(S(=O)(=O)Nc3cccc(C(F)(F)F)c3)c(Cl)cc21	?	11.2µM*	5.7%	-12.3%	?	2.2%
Cc1ccc(CNC(=O)c2ccc3c(=O)n(CCCN4CCCC4=O)c(=S)[nH]c3c2)cc1	29.1%	.	-7.8%	3.9%	31.6µM*	-11.0%
SMILES	Pol iota inh	TDP1 inh	POLK inh	POLH inh	POLB inh	FEN1 inh
Cc1cc2c(s1)c1cnn(Cc3ccc(Cl)cc3)c(=O)c1n2C	.	35.5µM*	.	.	.	.
COc1ccc(Br)cc1/C=C(\C(=O)O)c1ccc(S(=O)(=O)N2CCCC2)s1	?	?	?	22.4µM*	.	-0.4%
COc1ccc(O[C@H]2C=C[C@@H](c3ccccc3)O[C@H]2COC(=O)CC/C(C)=N/O[C@@H]2O[C@H](COC(C)=O)[C@H](OC(C)=O)[C@H](OC(C)=O)[C@H]2OC(C)=O)cc1	.	6.9%[21 µM]	.	.	.	.
CCCCCCCCN1[C@@H](CC(=O)OC)c2ccc(/C=C/C(=O)OC)cc2S1(=O)=O	?	.	-39.0%	.	.	-13.1%
O=S(=O)(O)c1cccc2cccc(Nc3ccccc3)c12	28.2µM*	.	?	20µM*	.	?
CCOC(=O)c1cc(-c2ccco2)nc2c1c(C)nn2-c1cccc(Cl)c1	9.0%	5.9%	-4.7%	?	28.2µM*	6.8%
O=C1OC(/C(=C\Nc2cc(Cl)ccc2O)[N+](=O)[O-])c2ccccc21 (configuration not stated)	?	7.2%	-14.3%	22.4µM*	-7.7%	-6.7%
CN(/C=C/C(=C\C=[N+](C)c1ccccc1)OCCCS(=O)(=O)[O-])c1ccccc1	?	-2.6%	?	-4.1%	50.1µM*	-17.9%
Cc1ccc(NC(=O)CN2C(=O)N/C(=C/c3cc(C)n(-c4cccc(C(=O)O)c4)c3C)C2=O)cc1	44.7µM*	.	?	20µM*	10µM*	-3.1%
O=C(O)/C(=C\c1cccc([N+](=O)[O-])c1)c1ccc(S(=O)(=O)N2CCCCC2)s1	?	-2.9%	-34.5%	?	25.1µM*	-18.6%
O=C(c1ccc2c(=O)n(Cc3ccco3)c(=S)[nH]c2c1)N1CCN(Cc2ccc3c(c2)OCO3)CC1	89.1µM*	.	?	.	.	?
Cc1sc2nc3c4ccccc4c(NCc4ccco4)nn3c(=O)c2c1C	-1.2%	-7.8%	-19.2%	?	11.2µM*	-20.6%
O=C(OCC#CCSc1nnc(-c2cccc3ccccc23)o1)c1sc(Cl)c(Cl)c1Cl	.	-1.9%	.	.	.	.
CC(C)NS(=O)(=O)c1ccc(OCC(=O)N2CCN(c3ccccc3F)CC2)cc1	36.0%	1.1%	9.7%	-15.8%	-15.2%	-2.0%
CC(=O)C1=C(O)C(=O)N(Cc2ccccc2)C1c1ccco1 (configuration not stated)	?	0.794µM*	-21.4%	44.7µM*	?	-32.0%
CC[N+](C)(C)c1ccc(/C=C/c2ccc3ccccc3n2)cc1	-18.4%	.	-24.5%	.	.	44.7µM*
CCOC(=O)CN1C(=O)C(O)(CC(=O)c2cc(OC)ccc2OC)c2ccccc21 (configuration not stated)	12.6%	.	-7.3%	-9.4%	0.8%	1.1%
O=C(O)/C(=C\c1ccccc1Cl)c1ccc(S(=O)(=O)N2CCCCC2)s1	?	-2.7%	-23.0%	50.1µM*	?	-4.7%
O=C1CCc2cc(S(=O)(=O)Nc3ccc4ncccc4c3)ccc2N1	.	2.8%	.	.	.	.
CC(C)(C)c1ccc(-c2nc(SCCOc3ccc(Cl)cc3)n3[nH]c(=O)cc3n2)cc1	10.7%	5.3%	-19.3%	50.1µM*	?	-17.4%

Screens as filed in PubChem.
